What all share (test): DAPPL (digital affinity profiling via proximity ligation, sequencing); 10 mM Tris-HCl pH 7.5, 50 mM NaCl, 1 mM DTT, 4% glycerol, room temperature, 30 min; GST-TFs on glutathione beads, 16-mer random dsDNA library, 0.1% formaldehyde crosslink after washing; high values mean tight binding
The target in one assay is T1, FLI1 (Homo sapiens, UniProt Q01543 1-452).
T1 sequence: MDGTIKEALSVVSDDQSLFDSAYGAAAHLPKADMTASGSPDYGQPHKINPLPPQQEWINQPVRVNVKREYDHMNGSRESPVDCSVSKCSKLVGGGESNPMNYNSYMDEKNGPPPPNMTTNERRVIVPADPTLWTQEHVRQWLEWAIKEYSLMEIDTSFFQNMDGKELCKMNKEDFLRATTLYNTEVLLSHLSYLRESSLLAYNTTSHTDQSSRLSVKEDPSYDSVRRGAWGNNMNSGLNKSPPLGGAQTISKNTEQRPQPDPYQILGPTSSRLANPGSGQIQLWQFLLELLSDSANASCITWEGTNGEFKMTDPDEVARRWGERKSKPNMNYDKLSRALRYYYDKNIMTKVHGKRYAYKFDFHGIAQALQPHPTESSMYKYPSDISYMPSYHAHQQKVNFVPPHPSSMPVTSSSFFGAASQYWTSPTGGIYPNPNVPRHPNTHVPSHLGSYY
Particulars: protein: recombinant; tags: N-terminal GST; dsDNA, one strand shown. The procedure, abridged: (§1)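 Binding signal is each hexamer's read frequency for a factor divided by its frequency in the tag-only sample. The factors were GST-fused human transcription factors from yeast, captured on glutathione beads, DNA-barcoded and pooled with that sample. Pools were incubated with 200 nmole of a random double-stranded 16-mer DNA library in Tris/NaCl/DTT/glycerol buffer at room temperature for 30 min, then washed, crosslinked with 0.1% formaldehyde, proximity-ligated with BsaI/T4 ligase (1 h, 37 °C), PCR-amplified and sequenced on an Illumina NextSeq500.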

The next assay deals with T2, ELK1 (Homo sapiens, UniProt P19419 1-428).
T2 sequence: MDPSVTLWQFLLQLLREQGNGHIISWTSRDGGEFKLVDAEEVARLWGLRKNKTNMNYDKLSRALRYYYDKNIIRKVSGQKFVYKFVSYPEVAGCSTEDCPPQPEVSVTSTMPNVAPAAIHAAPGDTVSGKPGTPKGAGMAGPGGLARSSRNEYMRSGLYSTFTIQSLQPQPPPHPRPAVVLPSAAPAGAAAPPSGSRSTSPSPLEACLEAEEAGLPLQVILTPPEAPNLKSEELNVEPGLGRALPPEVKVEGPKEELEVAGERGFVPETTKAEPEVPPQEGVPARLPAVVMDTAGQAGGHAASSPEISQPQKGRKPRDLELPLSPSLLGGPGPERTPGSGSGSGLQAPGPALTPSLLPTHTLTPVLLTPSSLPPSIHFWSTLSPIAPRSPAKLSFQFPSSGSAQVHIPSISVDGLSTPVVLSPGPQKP
Particulars: protein: recombinant; tags: N-terminal GST; dsDNA, one strand shown. The procedure, abridged: as §1

Another assay addresses T3, GABPA (Homo sapiens, UniProt Q06546 1-454).
T3 sequence: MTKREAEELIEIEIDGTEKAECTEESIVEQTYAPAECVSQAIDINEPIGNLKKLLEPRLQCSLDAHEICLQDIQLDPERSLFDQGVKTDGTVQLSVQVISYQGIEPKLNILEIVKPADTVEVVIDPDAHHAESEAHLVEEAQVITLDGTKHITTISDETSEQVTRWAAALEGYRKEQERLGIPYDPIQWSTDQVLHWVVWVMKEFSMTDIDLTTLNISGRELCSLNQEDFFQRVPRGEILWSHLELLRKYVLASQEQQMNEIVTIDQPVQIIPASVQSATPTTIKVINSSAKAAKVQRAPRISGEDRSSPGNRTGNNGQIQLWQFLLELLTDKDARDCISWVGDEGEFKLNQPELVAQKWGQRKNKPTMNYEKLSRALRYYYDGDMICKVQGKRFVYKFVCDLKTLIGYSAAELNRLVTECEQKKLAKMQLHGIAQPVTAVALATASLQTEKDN
Particulars: protein: recombinant; tags: N-terminal GST; dsDNA, one strand shown. The procedure, abridged: as §1

The target in the next assay is T4, ERG (Homo sapiens, UniProt P11308 1-479).
T4 sequence: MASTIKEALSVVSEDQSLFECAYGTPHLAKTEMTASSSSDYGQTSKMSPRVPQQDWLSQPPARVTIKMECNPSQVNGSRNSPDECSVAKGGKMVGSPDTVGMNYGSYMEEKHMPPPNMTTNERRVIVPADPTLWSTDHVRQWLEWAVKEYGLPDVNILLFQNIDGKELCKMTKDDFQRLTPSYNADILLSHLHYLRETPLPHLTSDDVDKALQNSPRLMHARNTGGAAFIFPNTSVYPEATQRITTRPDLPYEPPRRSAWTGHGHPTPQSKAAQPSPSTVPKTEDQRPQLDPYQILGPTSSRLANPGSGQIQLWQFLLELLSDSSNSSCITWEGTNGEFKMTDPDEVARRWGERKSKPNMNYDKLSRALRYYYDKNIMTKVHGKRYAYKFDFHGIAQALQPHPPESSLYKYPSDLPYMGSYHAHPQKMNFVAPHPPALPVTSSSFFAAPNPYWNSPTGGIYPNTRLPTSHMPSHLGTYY
Particulars: protein: recombinant; tags: N-terminal GST; dsDNA, one strand shown. The procedure, abridged:
as §1

The target of another assay is ELF1 (Homo sapiens, UniProt P32519 1-619). Particulars: protein: recombinant; tags: N-terminal GST; dsDNA, one strand shown. The procedure, abridged:
as §1

A further assay concerns the target T5, EHF (Homo sapiens, UniProt Q9NZC4 1-300).
T5 sequence: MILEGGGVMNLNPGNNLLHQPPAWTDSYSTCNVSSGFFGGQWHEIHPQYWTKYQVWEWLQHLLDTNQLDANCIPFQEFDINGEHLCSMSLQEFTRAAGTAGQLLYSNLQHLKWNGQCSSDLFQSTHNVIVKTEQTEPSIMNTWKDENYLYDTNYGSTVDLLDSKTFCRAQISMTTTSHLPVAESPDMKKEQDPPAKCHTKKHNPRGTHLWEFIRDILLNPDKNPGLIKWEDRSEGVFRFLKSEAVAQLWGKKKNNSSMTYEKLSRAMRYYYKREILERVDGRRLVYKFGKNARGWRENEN
Particulars: protein: recombinant; tags: N-terminal GST; dsDNA, one strand shown. The procedure, abridged: as §1

For another assay, the target named is SPI1 (Homo sapiens, UniProt P17947 1-270). The following applies: protein: recombinant; tags: N-terminal GST; dsDNA, one strand shown. The procedure, abridged: as §1
A further assay addresses SPIB (Homo sapiens, UniProt Q01892 1-262). Particulars: protein: recombinant; tags: N-terminal GST; dsDNA, one strand shown. The procedure, abridged: as §1
A further assay concerns the target T6, ELK3 (Homo sapiens, UniProt P41970 1-407).
T6 sequence: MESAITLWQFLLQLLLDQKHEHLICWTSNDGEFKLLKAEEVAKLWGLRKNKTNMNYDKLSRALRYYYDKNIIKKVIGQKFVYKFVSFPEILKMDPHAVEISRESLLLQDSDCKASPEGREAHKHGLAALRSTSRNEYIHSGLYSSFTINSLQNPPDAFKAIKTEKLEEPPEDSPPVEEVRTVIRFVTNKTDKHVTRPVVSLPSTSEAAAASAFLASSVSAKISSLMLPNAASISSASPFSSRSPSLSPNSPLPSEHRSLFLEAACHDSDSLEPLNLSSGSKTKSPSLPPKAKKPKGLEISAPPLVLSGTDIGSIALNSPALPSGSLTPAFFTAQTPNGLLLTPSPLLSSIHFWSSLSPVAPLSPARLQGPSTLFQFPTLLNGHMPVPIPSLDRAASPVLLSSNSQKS
Particulars: protein: recombinant; tags: N-terminal GST; dsDNA, one strand shown. The procedure, abridged:
as §1

The next assay concerns the target T7, FEV (Homo sapiens, UniProt Q99581 1-238).
T7 sequence: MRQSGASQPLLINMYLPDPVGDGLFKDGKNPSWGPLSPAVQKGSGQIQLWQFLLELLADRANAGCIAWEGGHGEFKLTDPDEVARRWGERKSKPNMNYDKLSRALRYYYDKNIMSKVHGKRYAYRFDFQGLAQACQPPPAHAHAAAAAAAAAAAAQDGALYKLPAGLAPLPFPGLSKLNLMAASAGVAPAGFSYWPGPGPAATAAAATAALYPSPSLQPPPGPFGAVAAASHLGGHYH
The following applies: protein: recombinant; tags: N-terminal GST; dsDNA, one strand shown. The procedure, abridged:
as §1

In the next assay the target is ETV5 (Homo sapiens, UniProt P41161 1-510). The following applies: protein: recombinant; tags: N-terminal GST; dsDNA, one strand shown. The procedure, abridged:
as §1

In another assay the target is HSF1 (Homo sapiens, UniProt Q00613 1-529). The following applies: protein: recombinant; tags: N-terminal GST; chain copies: 3; dsDNA, one strand shown. The procedure, abridged: as §1
Sequence of HSF1 (Q00613 whole entry): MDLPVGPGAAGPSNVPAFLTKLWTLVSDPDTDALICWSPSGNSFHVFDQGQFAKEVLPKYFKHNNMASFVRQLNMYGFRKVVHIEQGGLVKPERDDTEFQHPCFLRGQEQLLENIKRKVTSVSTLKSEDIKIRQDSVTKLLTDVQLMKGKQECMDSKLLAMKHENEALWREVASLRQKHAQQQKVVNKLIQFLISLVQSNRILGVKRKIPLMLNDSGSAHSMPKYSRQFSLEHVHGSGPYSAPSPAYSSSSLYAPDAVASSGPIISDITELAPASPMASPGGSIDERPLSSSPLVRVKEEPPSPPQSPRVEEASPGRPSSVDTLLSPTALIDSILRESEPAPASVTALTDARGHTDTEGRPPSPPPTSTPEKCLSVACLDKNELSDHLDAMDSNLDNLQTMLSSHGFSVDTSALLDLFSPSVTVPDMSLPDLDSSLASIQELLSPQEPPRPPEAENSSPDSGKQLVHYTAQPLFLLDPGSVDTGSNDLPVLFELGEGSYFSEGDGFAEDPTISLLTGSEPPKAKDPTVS
Another assay has as its target T8, SPIC (Homo sapiens, UniProt Q8N5J4 1-248).
T8 sequence: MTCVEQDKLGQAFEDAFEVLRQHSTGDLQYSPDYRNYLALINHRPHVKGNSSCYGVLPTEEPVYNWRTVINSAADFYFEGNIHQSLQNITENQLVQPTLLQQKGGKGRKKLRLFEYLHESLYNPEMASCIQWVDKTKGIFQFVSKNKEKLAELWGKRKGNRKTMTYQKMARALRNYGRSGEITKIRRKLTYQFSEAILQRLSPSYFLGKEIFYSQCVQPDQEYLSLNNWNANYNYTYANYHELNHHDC
Particulars: protein: recombinant; tags: N-terminal GST; dsDNA, one strand shown. The procedure, abridged:
as §1

The next assay deals with ELF4 (Homo sapiens, UniProt Q99607 1-663). The following applies: protein: recombinant; tags: N-terminal GST; dsDNA, one strand shown. The procedure, abridged: as §1
Sequence of ELF4 (Q99607 whole entry): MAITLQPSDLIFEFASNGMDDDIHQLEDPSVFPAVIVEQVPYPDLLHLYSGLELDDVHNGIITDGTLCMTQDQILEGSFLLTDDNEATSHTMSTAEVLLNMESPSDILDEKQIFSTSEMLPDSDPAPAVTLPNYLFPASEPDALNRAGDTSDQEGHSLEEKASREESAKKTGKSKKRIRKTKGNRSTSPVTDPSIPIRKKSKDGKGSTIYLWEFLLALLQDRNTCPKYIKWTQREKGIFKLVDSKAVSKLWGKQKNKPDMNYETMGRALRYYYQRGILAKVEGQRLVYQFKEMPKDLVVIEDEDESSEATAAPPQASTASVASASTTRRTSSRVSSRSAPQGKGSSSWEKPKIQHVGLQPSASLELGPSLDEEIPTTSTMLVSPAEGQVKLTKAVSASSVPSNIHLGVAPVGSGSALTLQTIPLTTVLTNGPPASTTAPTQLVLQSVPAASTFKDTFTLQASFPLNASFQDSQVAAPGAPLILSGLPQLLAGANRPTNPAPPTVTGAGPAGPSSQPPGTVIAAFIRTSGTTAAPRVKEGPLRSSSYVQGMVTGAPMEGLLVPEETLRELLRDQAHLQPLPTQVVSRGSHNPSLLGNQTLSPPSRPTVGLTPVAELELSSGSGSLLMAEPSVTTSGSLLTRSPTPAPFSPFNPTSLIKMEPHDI
The next assay has as its target T9, ELK4 (Homo sapiens, UniProt P28324-2 1-405).
T9 sequence: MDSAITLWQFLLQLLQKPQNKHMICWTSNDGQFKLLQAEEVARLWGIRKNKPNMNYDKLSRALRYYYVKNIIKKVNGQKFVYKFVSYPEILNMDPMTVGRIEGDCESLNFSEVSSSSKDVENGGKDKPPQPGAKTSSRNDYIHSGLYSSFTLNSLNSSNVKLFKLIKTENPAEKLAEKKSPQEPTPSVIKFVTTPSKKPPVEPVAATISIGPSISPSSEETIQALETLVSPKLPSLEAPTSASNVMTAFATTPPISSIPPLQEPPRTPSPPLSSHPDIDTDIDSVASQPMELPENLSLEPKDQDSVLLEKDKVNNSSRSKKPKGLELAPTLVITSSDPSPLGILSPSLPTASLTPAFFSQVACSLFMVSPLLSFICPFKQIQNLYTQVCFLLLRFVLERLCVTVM
The following applies: protein: recombinant; tags: N-terminal GST; dsDNA, one strand shown. The procedure, abridged:
as §1

For a further assay, the target named is T10, ETV2 (Homo sapiens, UniProt O00321 1-342).
T10 sequence: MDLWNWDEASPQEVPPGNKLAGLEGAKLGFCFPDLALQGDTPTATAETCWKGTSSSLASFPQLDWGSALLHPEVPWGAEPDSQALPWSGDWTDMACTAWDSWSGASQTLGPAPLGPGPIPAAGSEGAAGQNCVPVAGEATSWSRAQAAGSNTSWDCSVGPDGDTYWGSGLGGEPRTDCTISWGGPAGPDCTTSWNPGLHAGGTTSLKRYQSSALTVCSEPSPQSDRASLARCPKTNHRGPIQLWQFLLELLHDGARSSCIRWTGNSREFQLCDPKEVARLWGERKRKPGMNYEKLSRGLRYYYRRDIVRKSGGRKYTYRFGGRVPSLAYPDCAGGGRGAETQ
The following applies: protein: recombinant; tags: N-terminal GST; dsDNA, one strand shown. The procedure, abridged:
as §1

The next assay addresses T11, ELF3 (Homo sapiens, UniProt P78545 1-371).
T11 sequence: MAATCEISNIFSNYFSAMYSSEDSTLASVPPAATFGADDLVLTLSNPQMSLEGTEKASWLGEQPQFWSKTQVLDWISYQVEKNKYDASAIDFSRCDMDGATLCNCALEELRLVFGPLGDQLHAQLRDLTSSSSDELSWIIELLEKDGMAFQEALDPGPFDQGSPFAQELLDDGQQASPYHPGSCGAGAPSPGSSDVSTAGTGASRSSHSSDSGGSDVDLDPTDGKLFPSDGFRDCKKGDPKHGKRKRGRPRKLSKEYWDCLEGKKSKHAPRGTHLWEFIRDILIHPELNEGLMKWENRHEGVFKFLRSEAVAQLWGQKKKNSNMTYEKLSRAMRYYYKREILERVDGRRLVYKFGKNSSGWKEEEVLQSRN
Particulars: protein: recombinant; tags: N-terminal GST; dsDNA, one strand shown. The procedure, abridged:
as §1

A further assay concerns the target CRX (Homo sapiens, UniProt O43186 1-299). The following applies: protein: recombinant; tags: N-terminal GST; dsDNA, one strand shown. The procedure, abridged:
as §1

Another assay concerns the target ETV1 (Homo sapiens, UniProt P50549 1-477). Particulars: protein: recombinant; tags: N-terminal GST; dsDNA, one strand shown. The procedure, abridged: as §1

Sequence of SPIB (Q01892 whole entry): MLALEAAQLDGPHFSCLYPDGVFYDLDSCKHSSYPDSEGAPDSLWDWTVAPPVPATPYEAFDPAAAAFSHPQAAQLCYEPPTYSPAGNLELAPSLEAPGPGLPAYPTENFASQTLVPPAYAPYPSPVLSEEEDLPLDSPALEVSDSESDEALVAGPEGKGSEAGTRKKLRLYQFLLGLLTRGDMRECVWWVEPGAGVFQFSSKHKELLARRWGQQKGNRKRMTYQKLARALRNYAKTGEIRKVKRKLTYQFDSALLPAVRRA
Sequence of CRX (O43186 whole entry): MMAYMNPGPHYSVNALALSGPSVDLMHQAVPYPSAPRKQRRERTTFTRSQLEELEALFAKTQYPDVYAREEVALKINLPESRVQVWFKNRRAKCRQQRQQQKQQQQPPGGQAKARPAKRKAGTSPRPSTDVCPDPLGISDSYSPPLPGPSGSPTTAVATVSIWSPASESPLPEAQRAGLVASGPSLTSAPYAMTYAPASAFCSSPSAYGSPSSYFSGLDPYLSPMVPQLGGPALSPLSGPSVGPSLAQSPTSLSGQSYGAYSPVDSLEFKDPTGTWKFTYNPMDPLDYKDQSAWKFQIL
Sequence of ETV1 (P50549 whole entry): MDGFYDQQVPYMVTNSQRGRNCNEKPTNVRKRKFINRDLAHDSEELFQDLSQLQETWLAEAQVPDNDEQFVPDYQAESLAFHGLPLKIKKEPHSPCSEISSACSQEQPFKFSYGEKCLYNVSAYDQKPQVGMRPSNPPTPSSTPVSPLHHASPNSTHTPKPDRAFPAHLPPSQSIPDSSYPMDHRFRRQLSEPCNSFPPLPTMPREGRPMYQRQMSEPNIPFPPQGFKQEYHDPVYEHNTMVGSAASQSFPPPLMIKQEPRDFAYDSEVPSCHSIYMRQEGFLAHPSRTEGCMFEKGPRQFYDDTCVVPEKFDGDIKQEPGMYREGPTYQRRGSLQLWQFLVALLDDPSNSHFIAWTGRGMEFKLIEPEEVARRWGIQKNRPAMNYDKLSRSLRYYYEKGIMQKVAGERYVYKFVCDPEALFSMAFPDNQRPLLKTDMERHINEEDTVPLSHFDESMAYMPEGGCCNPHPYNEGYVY
Sequence of ELF1 (P32519 whole entry): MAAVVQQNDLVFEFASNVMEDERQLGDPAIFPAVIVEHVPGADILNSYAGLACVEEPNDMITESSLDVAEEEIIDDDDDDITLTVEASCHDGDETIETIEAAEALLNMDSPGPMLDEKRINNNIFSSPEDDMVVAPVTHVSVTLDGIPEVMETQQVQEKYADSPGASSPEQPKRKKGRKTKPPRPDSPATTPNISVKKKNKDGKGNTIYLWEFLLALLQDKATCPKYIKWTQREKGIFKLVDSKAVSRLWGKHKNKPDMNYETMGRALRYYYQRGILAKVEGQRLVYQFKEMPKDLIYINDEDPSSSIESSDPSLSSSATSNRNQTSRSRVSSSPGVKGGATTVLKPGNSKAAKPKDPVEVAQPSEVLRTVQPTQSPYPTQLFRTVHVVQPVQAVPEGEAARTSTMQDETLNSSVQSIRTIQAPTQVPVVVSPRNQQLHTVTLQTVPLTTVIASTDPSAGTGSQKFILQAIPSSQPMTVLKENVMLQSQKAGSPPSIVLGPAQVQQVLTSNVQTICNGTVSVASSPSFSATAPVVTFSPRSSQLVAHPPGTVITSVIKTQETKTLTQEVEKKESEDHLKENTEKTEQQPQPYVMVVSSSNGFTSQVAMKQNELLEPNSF
Sequence of ETV5 (P41161 whole entry): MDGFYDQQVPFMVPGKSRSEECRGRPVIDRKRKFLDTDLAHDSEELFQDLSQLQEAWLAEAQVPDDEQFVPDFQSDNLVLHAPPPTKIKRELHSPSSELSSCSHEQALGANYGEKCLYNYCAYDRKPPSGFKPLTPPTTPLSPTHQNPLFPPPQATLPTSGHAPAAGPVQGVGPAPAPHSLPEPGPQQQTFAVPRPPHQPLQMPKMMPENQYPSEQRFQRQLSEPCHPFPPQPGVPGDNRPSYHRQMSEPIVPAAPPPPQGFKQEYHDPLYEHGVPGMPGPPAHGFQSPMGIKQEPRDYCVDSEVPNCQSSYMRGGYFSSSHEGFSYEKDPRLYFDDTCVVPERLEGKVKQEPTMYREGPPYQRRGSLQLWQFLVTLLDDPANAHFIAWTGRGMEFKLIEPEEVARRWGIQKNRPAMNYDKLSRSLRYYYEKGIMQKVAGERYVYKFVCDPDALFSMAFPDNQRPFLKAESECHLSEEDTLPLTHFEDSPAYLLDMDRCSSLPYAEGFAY

Regarding ATCACT, the binding signal with FLI1 was 1.19 fold enrichment (6-mer frequency, TF over GST control); in the assay with ELK1, 1.16 fold enrichment (6-mer frequency, TF over GST control); with GABPA, 1.19 fold enrichment (6-mer frequency, TF over GST control); with ERG, 1.28 fold enrichment (6-mer frequency, TF over GST control); with ELF1, 1.34 fold enrichment (6-mer frequency, TF over GST control); with EHF, 1.15 fold enrichment (6-mer frequency, TF over GST control). The binding signal with SPI1 is 1.32 fold enrichment (6-mer frequency, TF over GST control); with SPIB, 1.38 fold enrichment (6-mer frequency, TF over GST control); with ELK3, 1.18 fold enrichment (6-mer frequency, TF over GST control); with FEV it was 1.25 fold enrichment (6-mer frequency, TF over GST control); with ETV5, 1.2 fold enrichment (6-mer frequency, TF over GST control); with HSF1, 1.14 fold enrichment (6-mer frequency, TF over GST control). For the same sequence, the binding signal with SPIC was 1.34 fold enrichment (6-mer frequency, TF over GST control); with ELF4 it was 1.23 fold enrichment (6-mer frequency, TF over GST control); with ELK4, 1.45 fold enrichment (6-mer frequency, TF over GST control); in the assay with ETV2, 1.29 fold enrichment (6-mer frequency, TF over GST control); with ELF3, 1.35 fold enrichment (6-mer frequency, TF over GST control); with CRX, 1.29 fold enrichment (6-mer frequency, TF over GST control). Further, the binding signal with ETV1 was 1.2 fold enrichment (6-mer frequency, TF over GST control).

These data come from PMC7862700, “An all-to-all approach to the identification of sequence-specific readers for epigenetic DNA modifications on cytosine”.
